BJeLR viability = compounds reducing viability of BJeLR cells; BJeLR fibroblasts viability, CellTiterGlo ATP luminescence, 48 h; HRASV12, hTERT and SV40 LT/ST transformed; viability loss activity score, % (no concentration beside the values); hit rate 0.64% among 30,000; in the data active = viability loss activity score above about 50%;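 note: higher score means fewer live cells and less ATP luminescence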
A1 inhib = A1 inhibition | MEF A1-2A-BIM cells, caspase-Glo luminescence, 3 h; percent of clofoctol signal, DMSO as zero | caspase activation, % (no concentration beside the values) | hit rate 0.51% among 21,000;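 active = most replicate scores above 10, or exactly half above 10 with mean activity above 10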;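 note: effector caspase 3 and 7 activity cleaving a DEVD luciferin substrate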
* marks the source's active call; other numbers are inactive results; . = not tested or not shown. Most compounds without a hit are left out; they make up all but 0.9% or so of the library.

SMILES	BJeLR viability	A1 inhib
CCSc1nc2ccccc2c(=O)n1-c1cccc(OC)c1	0	0
CCCCc1nc2ccccc2c(=O)n1-c1ccc(C)cc1	-1	-1
N#Cc1c(/N=C/c2cc(Br)ccc2O)sc2c1C1CCN2CC1	-2	.
CC1(C)C(=O)C=C[C@@]2(C)C1C(=O)C(=O)[C@]1(C)C2CC[C@@]2(C)[C@H](c3ccoc3)C[C@H]3O[C@]321 (stereo not given in full)	27	-1
S=C(Nc1ccccc1)N1CCCCC1c1cccnc1 (stereo not given)	-7	1
N#CC(C#N)=NNc1ccc(OC(F)(F)F)cc1	86*	-3
CC(/C=C/[C@@]1(C)[C@H](C)CCC(=O)[C@@H]1C)=C\Cc1c(O)c(Cl)c(C)c(C=O)c1O	26	-1
COc1cccc(N2CCNCC2)c1	3	.
C[C@@H]1O[C@@H](O[C@@H]2C=C3CC[C@@H]4C(CC[C@]5(C)[C@@H](c6ccc(=O)oc6)CC[C@]45O)[C@@]3(C)CC2)[C@H](O)[C@H](O)[C@H]1O (stereo not given in full)	99*	0
CN1CCc2nc(SCc3cccc(Cl)c3)c(C#N)cc2C1	1	.
COc1cc2c(c(OC)c1OC)-c1cc3c(cc1[C@H](OC(C)=O)[C@H]1COC(=O)[C@@H]1C2)OCO3	60*	3
CNc1ccc2oc(C[C@@H]3OC4(CC[C@@H]3C)O[C@H](C(C)C(=O)c3ccc[nH]3)[C@H](C)C[C@H]4C)nc2c1C(=O)O (stereo not given in full)	72*	-1
C=C1[C@@H](C)[C@H]2[C@H](Cc3ccccc3)NC(=O)[C@]23[C@H](OC(C)=O)C=C[C@](C)(O)C(=O)[C@@H](C)C/C=C/[C@H]3[C@@H]1O	20	16*
O=C(CCNS(=O)(=O)c1ccccc1)Nc1ccc(Br)cc1C(=O)c1ccccc1	7	-1
CCOC(=O)C1=C(CN2CC=C(c3ccccc3)CC2)NC(=O)NC1c1ccc(OC)cc1 (stereo not given)	-3	0
CCc1ccc(NC2=NCCS2)cc1	7	-3
COc1ccc2c(c1OC)C(=O)O[C@H]2[C@@H]1c2cc3c(cc2CCN1C)OCO3	1	-1
CC1=CC2/C=C(\C)CCC(O)C(O)/C=C/C(=O)C23C(=O)NC(CC(C)C)C3C1C (stereo not given)	96*	77*
C[C@@H]1CC([C@H](O)CC2CC(=O)NC(=O)C2)C(=O)[C@@H](C)C1 (stereo not given in full)	87*	4
COC(=O)[C@@]1(O)C[C@@H]2O[C@@]1(C)n1c3ccccc3c3c4c(c5c6ccccc6n2c5c31)C(=O)NC4	.	13*
C[C@@H]1O[C@@H](O[C@H]2C[C@@H](O)[C@]3(CO)[C@H]4[C@H](O)C[C@]5(C)[C@@H](C6=CC(=O)OC6)CC[C@]5(O)[C@@H]4CC[C@]3(O)C2)[C@H](O)[C@H](O)[C@H]1O	104*	0
C=C1[C@@H](C)[C@H]2[C@H](Cc3ccccc3)NC(=O)[C@]23OC(=O)/C=C\[C@H](O)CCC[C@@H](C)C/C=C/[C@H]3[C@@H]1O	39	30*
Cc1ccc(S(=O)(=O)N2CCCCC2)cc1C(=O)Oc1cccc2cccnc12	-4	-1
O=C(c1ccc2nc(N3CCCCC3)sc2c1)N1CCC2(CC1)OCCO2	6	-1
CN[C@@H]1C[C@@]2(C)O[C@@H]([C@@H]1OC)n1c3ccccc3c3c4c(c5c6ccccc6n2c5c31)C(=O)NC4	127*	84*
SMILES	BJeLR viability	A1 inhib
O=C1NC(=O)C(=Cc2cn(Cc3ccccc3)c3ccccc23)C(=O)N1	5	33*
CCN(CC)CCc1c(C)c2ccc(O)cc2oc1=O	-1	2
C[C@]12CC[C@H]3[C@@H](CC[C@]4(O)C[C@@H](O)CC[C@]34C=O)[C@@]1(O)CC[C@@H]2C1=CC(=O)OC1	82*	1
CC(C)c1cc2c(cc1O)[C@@]1(C)C[C@@H](O)CC(C)(C)C1CC2 (stereo not given in full)	2	0
CC1=C(C(=O)OC(C)(C)C)C2(C(=O)Nc3ccccc32)C(C#N)=C(N)O1 (stereo not given)	-4	.
O=C1NC(=O)C(=C/C=C/c2ccccc2)C(=O)N1	-11	2
CSC1=NN1c1cc(C)nc(N)n1	-7	1
OC[C@H]1O[C@@H](n2cnc3cc(Cl)c(Cl)cc32)C(O)[C@H]1O (stereo not given in full)	-4	4
COc1ccc([C@H]2Oc3c(I)c(OC)cc(OC)c3C[C@@H]2O)cc1OC	1	-1
CCOC(=O)C1=NN(c2ccc(C)cc2)C2c3cccc4cccc(c34)C12 (stereo not given)	-2	-1
C[C@@H]1O[C@@H](OC2CCC3(C)C4CCC5(C)C(C6=CC(=O)OC6)CCC5(O)C4CC[C@H]3C2)[C@H](O)[C@H](O)[C@H]1O (stereo not given in full)	101*	0
CC(=O)OC[C@]12C[C@H](O)C(C)=C[C@H]1O[C@@H]1[C@H](O)[C@@H](OC(C)=O)[C@@]2(C)[C@]12CO2	119*	13*
NCCC1COc2ccccc2O1 (stereo not given)	-2	.
CC(=O)OC[C@]12CCC(C)=C[C@H]1O[C@@H]1[C@H](O)[C@@H](OC(C)=O)[C@@]2(C)[C@]12CO2	122*	16*
O=C(CCN1CCOCC1)NC=Nc1cccnc1	-1	1
COCc1cc(OC(=O)N(C)C)nc(COc2ccc(Cl)cc2)n1	4	1
CC(O)CN1CC2CC(C1)c1cccc(=O)n1C2 (stereo not given)	-1	1
C[C@]12CC[C@H](O)C[C@H]1CCC1C2CC[C@]2(C)[C@@H](C3=CC(=O)OC3)[C@@H](O)C[C@]12O (stereo not given in full)	30	0

Screening results as filed in PubChem BioAssay.
